{"source": "the supplement of paper PMC11402862", "tested_on": "PPARgamma LBD (GAL4 fusion)", "experiment": "luciferase reporter transactivation, fold of solvent control; higher = stronger receptor activation", "details": "HEK293T, exposure time: 24 h", "method": "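HEK293T cells were transiently transfected with a GAL4-DBD fused to the ligand-binding domain of a human nuclear receptor (PPARα, PPARγ, PPARδ, FXR, LXRα, PXR, RARα or CAR), the GAL4-(UAS)5-TK firefly luciferase reporter and a Renilla luciferase normalisation plasmid. Cells were exposed to compound for 24 h in 0.5% DMSO. Firefly/Renilla luciferase was expressed as fold of the solvent control (=1). Values are the mean of 2-3 biological replicates; receptor agonists were used as positive controls.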", "data": [{"smiles": "OCCC(F)(F)C(F)(F)C(F)(F)C(F)(F)C(F)(F)C(F)(F)F", "note": "[6:2 fluorotelomer alcohol]", "values": [{"measurement": "luciferase reporter transactivation", "setting": "concentration: 1 µM", "value": 1.1}, {"measurement": "luciferase reporter transactivation", "setting": "concentration: 5 µM", "value": 1}, {"measurement": "luciferase reporter transactivation", "setting": "concentration: 10 µM", "value": 0.973}, {"measurement": "luciferase reporter transactivation", "setting": "concentration: 25 µM", "value": 1.1}, {"measurement": "luciferase reporter transactivation", "setting": "concentration: 50 µM", "value": 1.09}, {"measurement": "luciferase reporter transactivation", "setting": "concentration: 100 µM", "value": 0.563}, {"measurement": "luciferase reporter transactivation", "setting": "concentration: 250 µM", "value": 1.25}, {"measurement": "luciferase reporter transactivation", "setting": "concentration: 500 µM", "value": 1.1}]}, {"smiles": "O=S(=O)(O)CCC(F)(F)C(F)(F)C(F)(F)C(F)(F)C(F)(F)C(F)(F)C(F)(F)C(F)(F)F", "note": "[8:2 fluorotelomer sulfonic acid]", "values": [{"measurement": "luciferase reporter transactivation", "setting": "concentration: 1 µM", "value": 0.851}, {"measurement": "luciferase reporter transactivation", "setting": "concentration: 5 µM", "value": 0.861}, {"measurement": "luciferase reporter transactivation", "setting": "concentration: 10 µM", "value": 0.922}, {"measurement": "luciferase reporter transactivation", "setting": "concentration: 25 µM", "value": 0.905}, {"measurement": "luciferase reporter transactivation", "setting": "concentration: 50 µM", "value": 1.04}, {"measurement": "luciferase reporter transactivation", "setting": "concentration: 100 µM", "value": 1.31}, {"measurement": "luciferase reporter transactivation", "setting": "concentration: 250 µM", "value": 1.04}, {"measurement": "luciferase reporter transactivation", "setting": "concentration: 500 µM", "value": 0.846}]}, {"smiles": "O=S(=O)(O)CCC(F)(F)C(F)(F)C(F)(F)C(F)(F)C(F)(F)C(F)(F)F", "note": "[6:2 fluorotelomer sulfonic acid]", "values": [{"measurement": "luciferase reporter transactivation", "setting": "concentration: 1 µM", "value": 1.45}, {"measurement": "luciferase reporter transactivation", "setting": "concentration: 5 µM", "value": 1.66}, {"measurement": "luciferase reporter transactivation", "setting": "concentration: 10 µM", "value": 1.6}, {"measurement": "luciferase reporter transactivation", "setting": "concentration: 25 µM", "value": 1.57}, {"measurement": "luciferase reporter transactivation", "setting": "concentration: 50 µM", "value": 1.9}, {"measurement": "luciferase reporter transactivation", "setting": "concentration: 100 µM", "value": 2.81}]}, {"smiles": "O=C(O)C(F)(F)C(F)(F)C(F)(F)C(F)(F)F", "note": "[perfluoropentanoic acid]", "values": [{"measurement": "luciferase reporter transactivation", "setting": "concentration: 1 µM", "value": 1.01}, {"measurement": "luciferase reporter transactivation", "setting": "concentration: 5 µM", "value": 1.01}, {"measurement": "luciferase reporter transactivation", "setting": "concentration: 10 µM", "value": 0.918}, {"measurement": "luciferase reporter transactivation", "setting": "concentration: 25 µM", "value": 0.953}, {"measurement": "luciferase reporter transactivation", "setting": "concentration: 50 µM", "value": 0.925}, {"measurement": "luciferase reporter transactivation", "setting": "concentration: 100 µM", "value": 0.858}, {"measurement": "luciferase reporter transactivation", "setting": "concentration: 250 µM", "value": 0.947}, {"measurement": "luciferase reporter transactivation", "setting": "concentration: 500 µM", "value": 1.11}]}, {"smiles": "Cc1c(C)c2c(c(C)c1O)CCC(C)(COc1ccc(CC3SC(=O)NC3=O)cc1)O2", "note": "(stereo unspecified) [troglitazone]", "values": [{"measurement": "luciferase reporter transactivation", "setting": "concentration: 10 µM", "value": 27.7}]}]}
